Measured values taken from PubChem BioAssay AID602364 (National Center for Advancing Translational Sciences (NCATS), 2012).
Records with an inconclusive call do not appear. The source made the active and inactive calls. Calls come from the whole dose curve; as a rule, active = well fitted inhibition curve with a large enough effect; inconclusive = small, poorly fitted or top-dose-only effect; inactive = flat fitted curve, though single readings scatter.

molecular target: Luciferin 4-monooxygenase (Photinus pyralis) (UniProt P08659); assay: FLuc inhibitory activity for the follow-up compounds in a biochemical assay with 1mM ATP; settings: purified P. pyralis luciferase, luminescence; series mostly up to 57.5 µM; activity change, negative = inhibition: at the top concentration
Description: NCGC Assay Overview: Firefly (Photinus pyralis) luciferase is one of the most commonly used transcriptional reporters. It is considered one of the more dynamically responsive reporters - that is, responsive to changes in reporter transcription - as it requires no post-translational modifications and is enzymatically active directly after protein synthesis (Wood, 1998). With no endogenous expression in mammalian cells and without the requirement of external excitation, it offers very little background signal, thus generally providing excellent signal to background for most assays. Previous profiling work to determine the prevalence of compounds that affect FLuc enzymatic activity (PubChem AID 411) identified that ~3% of the MLSMR library (then at ~72K) inhibited FLuc. […] Of the compounds identified in this profile that inhibited FLuc, 151 compounds were selected for further analysis, in an effort to better understand their mode of inhibiting FLuc. The assay described here was to determine the activity of the compounds in a FLuc assay that contained a KM concentration of D-luciferin and a high concentration (1mM) of ATP.
NCGC Assay Protocol Summary: Reagents: 50mM Tris acetate, pH 7.5; 10mM Mg acetate; 10uM D-luciferin (Sigma #L9504); 1mM ATP; 0.01% Tween-20; 0.05% BSA; 10nM P. pyralis luciferase (Sigma #L9506) Control compounds used were two known firefly luciferase inhibitors (3-(5-(3-chlorophenyl)-1,2,4-oxadiazol-3-yl)benzoic acid and 5-(2-fluorophenyl)-3-phenyl-1,2,4-oxadiazole), and DMSO. Three microliters containing firefly luciferase substrates in buffer (final concentrations: 50mM Tris acetate, pH 7.5, 10mM Mg acetate, 0.01% Tween-20, 0.05% BSA, 10uM D-luciferin, 1mM ATP) are dispensed into each well of a Greiner white, solid-bottom 1536-well format plate using a flying reagent dispenser (FRD). These assay plates were then treated with 23nL of compound or DMSO using a Kalypsys pin tool, which allows for delivery of a 12-point intraplate titration of each compound to the assay plate (quantitative HTS), with a final compound concentrations ranging from approximately ~60uM to 0.3nM. One microliter of firefly luciferase in […] Tris-acetate buffer was then delivered by FRD to each well for a final enzyme concentration of 10nM. Luciferase activity was then measured using a ViewLux CCD imager (PerkinElmer), with an average exposure time of 2-30 seconds (2X binning, medium/high gain).

Luciferin 4-monooxygenase (Photinus pyralis), sequence (P08659 whole entry, looked up): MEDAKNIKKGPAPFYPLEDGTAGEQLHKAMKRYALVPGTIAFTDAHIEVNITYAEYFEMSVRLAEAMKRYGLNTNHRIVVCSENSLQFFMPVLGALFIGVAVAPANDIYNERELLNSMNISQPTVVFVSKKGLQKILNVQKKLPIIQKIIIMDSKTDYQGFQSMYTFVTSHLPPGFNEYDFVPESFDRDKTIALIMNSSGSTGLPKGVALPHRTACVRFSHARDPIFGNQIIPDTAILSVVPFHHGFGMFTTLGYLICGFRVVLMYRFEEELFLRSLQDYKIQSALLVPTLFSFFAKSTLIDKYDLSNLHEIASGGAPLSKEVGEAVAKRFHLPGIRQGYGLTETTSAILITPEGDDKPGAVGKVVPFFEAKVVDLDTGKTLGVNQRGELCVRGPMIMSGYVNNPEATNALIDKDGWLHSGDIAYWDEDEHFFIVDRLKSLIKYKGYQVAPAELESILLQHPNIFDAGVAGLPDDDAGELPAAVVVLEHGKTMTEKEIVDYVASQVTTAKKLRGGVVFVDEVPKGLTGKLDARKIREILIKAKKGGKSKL

Compound | Potency | activity change, negative = inhibition
Cc1ccccc1C(=O)Nc1cccc(C(=O)Nc2ccccc2C(=O)O)c1 | 32.6 µM (active) | 
CCOc1ccc(C(=O)Nc2ccccc2C(=O)O)cc1 | 1.83 µM (active) | 
O=C(O)c1cccc(NC(=O)c2cccc(S(=O)(=O)N3CCc4ccccc4C3)c2)c1 | 18.3 µM (active) | 
Cc1ccc(C(=O)Nc2cccc(C(=O)O)c2)cc1S(=O)(=O)N1CCCC1 | 0.461 µM (active) | 
Nc1ccc(-c2nc3ccc(C(=O)O)cc3s2)cc1 | 0.0651 µM (active) | 
Cc1c(C)c2ccc(OCC(=O)Nc3ccccn3)c(C)c2oc1=O | 0.0082 µM (active) | 
O=C(Nc1ccccc1C(=O)O)c1cc(S(=O)(=O)Nc2cccc(F)c2)ccc1Cl |  | -5.57% (inactive)
COc1ccc(C(=O)Nc2ccccc2C(=O)Nc2ccccc2C(=O)O)cc1 | 4.61 µM (active) | 
O=C(O)c1cccc(NC(=O)c2ccc(COc3ccc(Cl)cc3)cc2)c1 | 3.66 µM (active) | 
COc1ccc(-c2nc3ccccc3s2)cc1O | 0.0259 µM (active) | 
O=C(O)c1ccc(NC(=O)c2cc(S(=O)(=O)N3CCCCC3)c(Cl)cc2Cl)cc1 |  | 4.47% (inactive)
O=C(Nc1ccccc1C(=O)O)c1ccc(NC(=O)C2CCCCC2)cc1 | 32.6 µM (active) | 
Nc1ccc2nc(-c3ccc(O)cc3)sc2c1 | 0.183 µM (active) | 
O=C(Nc1ccc(-c2nc3ccccc3s2)cc1)C1=COCCO1 | 0.0183 µM (active) | 
O=C(COC(=O)c1ccccc1[N+](=O)[O-])c1ccc2c(c1)OCO2 | 0.0046 µM (active) | 
Nc1ccc2nc(-c3ccccc3)sc2c1 | 0.0366 µM (active) | 
COc1ccc(C(=O)Nc2nc3ccc(OC)cc3s2)cc1 | 5.8 µM (active) | 
CCCC(=O)Nc1nc2ccc(OCC)cc2s1 | 3.26 µM (active) | 
O=S(=O)(c1ccc(-c2nc3ccccc3s2)cc1)N1CCCC1 | 0.919 µM (active) | 
O=C(Nc1ccccc1C(=O)O)c1cc(S(=O)(=O)NCc2ccccc2)ccc1Cl |  | 0.773% (inactive)

Compound | Potency | activity change, negative = inhibition
Cc1c(NC(=O)c2cc(-n3cnnc3)ccc2Cl)cccc1-c1nc2ccccc2s1 | 2.91 µM (active) | 
CCn1c(C)nc2cc(-c3nc4n(n3)Cc3ccccc3-4)ccc21 | 0.0326 µM (active) | 
CCOc1ccc2nc(NC(=O)Cc3cccs3)sc2c1 | 3.66 µM (active) | 
O=C(Nc1cccc(-c2nc3ccccc3s2)c1)c1cc(-n2cnnc2)ccc1Cl | 9.19 µM (active) | 
O=C(Nc1ccccc1C(=O)O)c1cccc(C(=O)Nc2ccccc2C(=O)O)c1 | 11.6 µM (active) | 
O=C(Nc1ccccc1-c1nc2ccccc2s1)c1cccnc1 | 36.6 µM (active) | 
O=C(Nc1ccccc1C(=O)O)c1ccc(NC(=O)C2CCCO2)cc1 (stereo not given) | 20.6 µM (active) | 
O=C(Nc1cccc(-c2nc3ccccc3s2)c1)C1=COCCO1 | 25.9 µM (active) | 
CC(C)(C)NC(=O)c1ccccc1-c1nc2ccccc2s1 |  | -11.8% (inactive)
Cc1ccc(C(=O)Nc2cccc(C(=O)O)c2)cc1S(=O)(=O)N1CCCCC1 | 0.291 µM (active) | 
Cc1ccc(NS(=O)(=O)c2ccc(Cl)c(C(=O)Nc3cccc(C(=O)O)c3)c2)cc1 |  | -8.69% (inactive)
COc1ccc2nc(NC(=O)c3ccc([N+](=O)[O-])o3)sc2c1 | 3.26 µM (active) | 
Cc1ccc(C(=O)Nc2cccc(C(=O)O)c2)cc1S(=O)(=O)N1CCOCC1 | 3.26 µM (active) | 
COc1ccc2nc(NC(=O)CCc3ccc(OC)c(OC)c3)sc2c1 |  | 5.86% (inactive)
COc1ccc(NS(=O)(=O)c2cccc(C(=O)Nc3ccccc3C(=O)O)c2)cc1 |  | -2.81% (inactive)
Cc1ccc(C(=O)O/N=C(\N)c2ccccn2)c(Cl)c1 | 0.0046 µM (active) | 
COc1ccc(-c2cccc(C(=O)Nc3cccc(C(=O)O)c3)c2)cc1 | 5.8 µM (active) | 
NC(=O)Cc1ccc2sc(-c3ccccc3)nc2c1 | 1.16 µM (active) | 
O=C(Nc1ccccc1C(=O)O)c1cccc(NC(=O)c2ccc(Br)o2)c1 | 32.6 µM (active) | 
Nc1ccc(-c2nc3cc(N)ccc3s2)cc1 | 0.259 µM (active) | 
